Most compounds without a hit are left out; they make up all but 10% or so of the library.
HPGD inh: HPGD (human) dehydrogenase inhibition. P15428. AID 894. purified HPGD, NADH fluorescence kinetic, PGE2 substrate. 150,000 compounds, 4.3% hits. Potency, µM, without a hit: at the top dose activity change, negative = inhibition, hits mostly inhibitors; further: potency means the concentration at half of the fitted maximal effect
Target sequence (P15428 whole entry, looked up): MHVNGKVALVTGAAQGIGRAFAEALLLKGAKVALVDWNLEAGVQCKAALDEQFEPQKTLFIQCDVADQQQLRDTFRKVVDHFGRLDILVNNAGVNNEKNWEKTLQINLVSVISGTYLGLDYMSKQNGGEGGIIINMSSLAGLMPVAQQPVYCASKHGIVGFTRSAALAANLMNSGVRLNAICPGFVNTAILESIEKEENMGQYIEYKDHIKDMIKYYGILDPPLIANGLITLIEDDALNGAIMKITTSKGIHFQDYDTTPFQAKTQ
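NADH formation kinetics: reaction with 30 uM PGE2 and 1 mM NAD+ (final), 20 nM enzyme, Tris-HCl pH 8 with Tween 20, after 15 min compound preincubation at room temperature. Fluorescence change, last versus first of five reads.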
PNC assembly inh: inhibitors of perinucleolar compartment assembly; PC3M PTB-GFP, PNC prevalence imaging, 16 h; active compounds read low; activity change (PNC), negative = inhibition, % at 10 µM; 140,000 compounds, 3.1% hits;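 active means readout at or below -70, meaning at least 70% loss of cells showing the perinucleolar compartment, a nuclear body marking cancer cells; inconclusive means readout between -30 and a set limit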;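 further: plate controls were DMSO wells for no effect and camptothecin positive control wells for full effect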
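PC3M cells stably expressing PTB-GFP, 750–1000 cells/well, treated 16 h at 37 °C with compound (23 nl of library stock), in duplicate. After paraformaldehyde fixation and Hoechst stain, imaged at 20x; PNC prevalence scored by image analysis.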
ALDH1A1 inh: blocks purified human ALDH1A1 activity; P00352; Purified ALDH1A1, NADH fluorescence, propionaldehyde substrate; Potency, µM (top dose mostly 75.3 µM), for the others: top-dose activity, negative = inhibition, hits mostly inhibitors; 220,000 compounds, 7.3% hits; AID 1030;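 further: potency means the concentration at half of the fitted maximal effect; plate controls were no enzyme wells and a reference inhibitor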
Target sequence (P00352 whole entry, looked up): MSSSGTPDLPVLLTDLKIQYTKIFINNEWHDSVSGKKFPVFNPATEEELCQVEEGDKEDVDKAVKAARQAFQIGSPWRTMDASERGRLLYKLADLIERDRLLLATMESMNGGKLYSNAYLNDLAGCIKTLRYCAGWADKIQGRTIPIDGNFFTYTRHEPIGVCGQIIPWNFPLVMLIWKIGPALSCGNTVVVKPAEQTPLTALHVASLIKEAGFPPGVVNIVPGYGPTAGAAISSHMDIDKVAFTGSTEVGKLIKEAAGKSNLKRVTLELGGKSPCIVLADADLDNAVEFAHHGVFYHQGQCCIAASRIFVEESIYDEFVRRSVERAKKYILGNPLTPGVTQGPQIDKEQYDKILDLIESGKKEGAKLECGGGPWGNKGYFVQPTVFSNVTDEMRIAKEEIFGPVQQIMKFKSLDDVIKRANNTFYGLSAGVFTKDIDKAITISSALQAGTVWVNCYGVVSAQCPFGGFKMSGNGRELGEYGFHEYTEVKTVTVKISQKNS
Lamin A splicing: changes lamin A minigene splicing in HeLa cells. Potency, µM (series often up to 46.1 µM), for inactives: top-dose ratio change, negative = inhibition, usual class: inhibitors. 200,000 compounds, 0.01% hits. AID 1487. HeLa LMNA splicing GFP/RFP minigene ratio, 48 h; active means well fitted inhibition curve with a large enough effect in the signal ratio, with a control signal flat, not every such curve was filed as active; inconclusive means small, poorly fitted or top-dose-only effect, or effect the other way, or a change in a side signal; the % refers to the signal ratio; further: potency means the concentration at half of the fitted maximal effect
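S3 HeLa cells stably expressing lamin A-EGFP splicing minigene plus DsRed2, 600 cells/well, 48 h compound exposure at 37C. Laser-scanning cytometry; analysed as GFP (500-530 nm)/RFP (575-640 nm) total intensity ratio; 0.5% DMSO vehicle.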
12-hLO inh: blocks human 12-lipoxygenase activity | 150,000 compounds, 0.12% hits | AID 1452 | Potency, µM (highest dose often 57.1 µM), inactives show at the top dose activity change, negative = inhibition, hits mostly inhibitors | P18054 | purified 12-hLO, xylenol orange hydroperoxide absorbance; active means well fitted inhibition curve with a large enough effect; inconclusive means small, poorly fitted or top-dose-only effect; further: potency means the concentration at half of the fitted maximal effect; nearly all actives have a fitted effect of over 55% in size
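Lipoxygenase turnover measured by absorbance at 573 and 405 nm after Fe-XO development. Human 12hLO 150 nM, arachidonate 40 uM, pH 7.0 Hepes buffer with detergent; 15 min compound preincubation, 30 min reaction.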
* = called active by the depositor; ? = inconclusive; nt = no result given; ! = a repeat was not active; [ ] = remark or other dose. Unless noted, the call rests on the fitted dose curve; in most records, active means well fitted inhibition curve with a large enough effect (not every such curve was filed as active); inconclusive means small, poorly fitted or top-dose-only effect, or another doubt; inactive means no such curve, though single readings can be large or run the other way. Unless noted, on the % scale 0 is the no-effect control and ±100 the full control effect.

SMILES	HPGD inh	PNC assembly inh	ALDH1A1 inh	Lamin A splicing	12-hLO inh
Nc1ccc(C2(c3ccc(N)cc3)CCCCC2)cc1	nt	nt	14µM*	nt	nt
CCCCCCCCCCCCCC(=O)O[C@H]1[C@@H](C)[C@@]2(O)[C@@H](C=C(CO)C[C@]3(O)C(=O)C(C)=C[C@@H]23)C2C(C)(C)[C@]21OC(C)=O (stereo partly specified)	nt	nt	nt	nt	-5%
O=C(c1ccc2c(=O)n(Cc3ccc4c(c3)OCO4)c(=S)[nH]c2c1)N1CCC2(CC1)OCCO2	32µM*	29	?	7%	-4%
O=[N+]([O-])c1ccc2nc(N3CCNCC3)ccc2c1	-16%	nt	25µM*	?	6%
O=CC1=C(N2CCOCC2)/C(=C\c2ccccc2)CC1	nt	nt	3.5µM*	nt	nt
O=Cc1cn(Cc2cccc([N+](=O)[O-])c2)c2ccccc12	-17%	?	4µM*	?	-7%
CC(=NCCCN1CCOCC1)c1c(O)n(-c2ccccc2C)c(=O)[nH]c1=O	-8%	29	14µM*	-13%	3%
CC(=O)Nc1ccc(S(=O)(=O)N(C)CCOCc2ccccc2)cc1	-7%	-1	?	?	-5%
C#CCN[C@@H](C)Cc1ccccc1	nt	nt	nt	nt	-2%
CC(=O)Nc1cc(C(=O)N2CCC3(CC2)OCCO3)ccc1Sc1ccc(F)cc1	nt	nt	3µM*	?	nt
COc1cc2c(cc1O)[C@H]1Cc3ccc(OC)c(O)c3CN1CC2	-2%	nt	2%[20.9 µM]	?	-6%[25.6 µM]
Cc1nc2cc(C(=O)N3CCC4(CC3)OCCO4)ccc2n1-c1cccc(F)c1	2.8µM*	-12	25µM*	9%	8%
O=C1C2CCCN2C(c2ccncc2)N1c1ccc(Cl)c(Cl)c1 (stereo unspecified)	nt	?	20µM*	2%	-11%
NCCc1ccc(S(=O)(=O)O)cc1[N+](=O)[O-]	-5%	nt	0%[13.5 µM]	nt	-1%[11.4 µM]
CN1C(=O)NC(=O)C2(Cc3ccccc3N3CCOCC32)C1=O (stereo unspecified)	3%	?	-1%	2%	0%
CN1CCC[C@@H]1c1cccnc1.O=C(O)c1ccccc1O.O=C([OH2+])c1ccccc1O.O=C([OH2+])c1ccccc1O.O=C([OH2+])c1ccccc1O.[Mn]	?	nt	?	nt	-7%[11.4 µM]
ClCBr	-8%	nt	-1%	nt	-1%
CNc1ccc2oc(C[C@H]3O[C@]4(CC[C@H]3C)O[C@H]([C@H](C)C(=O)c3ccc[nH]3)[C@H](C)C[C@H]4C)nc2c1C(=O)O	?	nt	?	nt	-25%
O=C(OCC(=O)N1CCN(c2ccccc2)CC1)c1cnc(Cl)c(Cl)c1	nt	nt	8.9µM*	-16%[46 µM]	nt
O=C(O)C(Cl)(Cl)Br	-7%	nt	-12%	nt	-3%
O=c1[nH]c(=O)n(Cc2ccco2)c(O)c1C=NC1CC1	-25%	32	14µM*	0%	-6%
O=C1N[C@@]2(CN3CCC2CC3)C(=O)N1CN(Cc1ccccc1)c1ccccc1	-12%	nt	15%[13.5 µM]	nt	1%[11.4 µM]
CC(C)CNCCc1ccccn1	-3%	nt	16%[13.5 µM]	nt	0%[11.4 µM]
O=C1C=CC(=O)c2c(O)cccc21	14µM*	nt	13µM*	nt	-24%
S=c1[nH]c2cc(Br)cnc2[nH]1	nt	nt	3.2µM*	?	nt
SMILES	HPGD inh	PNC assembly inh	ALDH1A1 inh	Lamin A splicing	12-hLO inh
c1ccc(P(c2ccccc2)c2ccccc2)cc1	nt	nt	nt	nt	2%
CC[C@@]1(c2ccc(N)cc2)CCC(=O)NC1=O	-11%	nt	2%[20.9 µM]	-12%	-2%[25.6 µM]
Oc1ccc(Cl)cc1Cc1ccccc1	10µM*	nt	-5%	?	-9%
Cc1cc(C)c(Cn2c(C(=O)O)c(C=O)c3ccccc32)c(C)c1	nt	nt	14µM*	-11%[46 µM]	nt
O=[N+]([O-])c1cc([N+](=O)[O-])c2ccccc2c1	-10%	nt	-6%	nt	-3%
O=C1N=C(N2CCCCC2)SC1=C1CCCCC1	20µM*	11	8.9µM*	-4%	-3%
Nc1nc(N)c(Cn2ccnc2)c(=O)[nH]1	3%	nt	0%[13.5 µM]	nt	-1%[11.4 µM]
C/C(=N\NC(=S)Nc1ccccc1)c1c(O)n(C)c(=O)n(C)c1=O	?	-1	0.79µM*	8%	2%
Cc1cccc2c1=NC(=O)/C(=C/c1c(O)[nH]c(=O)[nH]c1=O)C=2	?	-29	0.5µM*	-4%	-3%
CNC(=O)[C@@H]1C[C@H]1[C@@H](NP(=O)(c1ccccc1)c1ccccc1)c1ccccc1	-2%	nt	-11%	nt	-3%
Cc1ccc(-n2c(-c3nn(C)c(C)c3Cl)n[nH]c2=S)cc1	28µM*	?	32µM*	3%	-5%
CC(C)(OOC(C)(C)c1ccccc1)c1ccccc1	-10%	nt	7%	nt	-3%
Cc1ccccc1C(=O)NNC(=S)NC(=O)COc1ccccc1	25µM*	51	7.1µM*	15%	?
C=CCN1CC[C@@]23CCCC[C@@H]2[C@@H]1Cc1ccc(O)cc13	nt	nt	nt	nt	-5%
Cc1cc[c]([Sb]2[O]C([C@H](O)[C@H](O)C(=O)O)[C@@H](CO)[O]2)cc1 (stereo partly specified)	1%	nt	3%[13.5 µM]	nt	nt
CN1CCN(C(=S)c2ccc([N+](=O)[O-])cc2)CC1	28µM*	-18	?	-13%	-4%
C=C(C)C#N	-4%	nt	-8%	nt	-1%
CC/C(=N\Nc1ccccc1)c1c(O)n(C)c(=O)n(C)c1=O	-9%	10	?	?	-3%
O=c1[nH]c(=O)n(-c2ccccc2)c(O)c1/C=C/C=Nc1ccccc1	-13%	6	4%	?	-8%
CCC(C)n1c(O)c(C(c2ccccn2)c2c(O)n(C(C)CC)c(=S)[nH]c2=O)c(=O)[nH]c1=S (stereo unspecified)	32µM*	?	7.1µM*	-4%	?
Oc1ccc(Cl)cc1Cc1cc(Cl)ccc1O	14µM*!	-1	12%	?	?
O=c1[nH]c(=O)n(C2CCCCC2)c(O)c1C=Nc1ccc(N2CCOCC2)cc1	?	-97*	0%	?	-5%
Cc1c(C(=O)NCCC2=CCCCC2)oc2ccc(S(=O)(=O)N3CCC4(CC3)OCCO4)cc12	-18%	?	22µM*	?	-8%
CC(=O)NC(Cc1ccc(N(CCCl)CCCl)cc1)C(=O)NC(CC(C)C)C(=O)O (stereo unspecified)	nt	nt	2.2µM*	nt	nt
COc1ccc(NC(=S)NCCN2CCOCC2)cc1	nt	nt	1.3µM*	-7%[46 µM]	nt
SMILES	HPGD inh	PNC assembly inh	ALDH1A1 inh	Lamin A splicing	12-hLO inh
O=P(NS(=O)(=O)c1ccc(Cl)cc1)(Oc1ccccc1)Oc1ccccc1	-14%	-100*	-2%	-2%	0%
C[C@@H]1CC[C@H]2[C@@H](C)C(=O)O[C@@H]3OC4(C)CC[C@@H]1C32OO4 (stereo partly specified)	-3%	nt	3%	nt	nt
N#CSCSC#N	6.3µM*	nt	0.11µM*	nt	-11%
C=CC(C)=O	-3%	nt	20µM*	nt	-1%
COc1ccc(N2C(=O)NC(=O)/C(=C\c3ccc([N+](=O)[O-])s3)C2=O)cc1	nt	nt	40µM*	?	nt
O=[N+]([O-])c1ccc(F)c([N+](=O)[O-])c1	-24%	nt	20µM*	nt	2%
O=C(COc1ccc(Cl)cc1)N1CCN(Cc2ccccc2)CC1	1%	23	1%	-13%	7%
CN1CCN(c2ccc([N+](=O)[O-])cc2Cl)CC1	nt	nt	-5%	3%[46 µM]	nt
